Shown are actives, neighbours in structure and some others; about 4.2% of the full set was active somewhere.
GDH-TPI counter: GDH-TPI coupling enzyme inhibitors, primary screen, artefact control for M. tuberculosis FBA inhibitor project, biochemical, absorbance, full deck | GDH-TPI coupled enzyme counterscreen, NADH absorbance | actives 1.2% (n = 360,000) | AID 588335, 2011 | inhibition, % at 4.8 µM;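 further: 0% = DMSO wells and 100% = wells lacking the enzyme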
RecA intein inh: Mtb RecA intein splicing inhibitors, primary screen, biochemical, fluorescence, HTS; AID 2221, 2009; Protein RecA (Mycobacterium tuberculosis (strain ATCC 25618 / H37Rv)), P9WHJ3; cell-free RecA intein splicing; actives 0.75% (n = 290,000); inhibition, % (test concentration not listed); in the data active means inhibition above about 30%;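 further: 0% = vehicle wells and 100% = reference inhibitor control wells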
Mtb FBA inh: Mtb FBA enzyme inhibitors, primary screen, biochemical, fluorescence, strain H37Rv | inhibition, % at 1 µM | purified M. tuberculosis FBA, fluorescence read-out | Fructose-bisphosphate aldolase (Mycobacterium tuberculosis (strain ATCC 25618 / H37Rv)), … | actives 2.3% (n = 360,000) | AID 588726, 2011; in the data active means inhibition above about 27%;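 further: 0% = vehicle and 100% = reference inhibitor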
Target sequence (P9WQA3 whole entry, looked up): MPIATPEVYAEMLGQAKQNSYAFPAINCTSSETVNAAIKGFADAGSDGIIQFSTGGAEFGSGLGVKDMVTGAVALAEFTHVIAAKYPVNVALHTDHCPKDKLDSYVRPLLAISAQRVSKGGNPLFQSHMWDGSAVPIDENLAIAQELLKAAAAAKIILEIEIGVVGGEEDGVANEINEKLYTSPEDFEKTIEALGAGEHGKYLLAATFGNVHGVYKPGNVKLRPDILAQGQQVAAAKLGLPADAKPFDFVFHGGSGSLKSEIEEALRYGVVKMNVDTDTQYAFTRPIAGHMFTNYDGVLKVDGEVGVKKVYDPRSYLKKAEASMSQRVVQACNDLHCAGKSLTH
CCHF vOTU inh-1: CCHFV vOTU protease inhibitors, primary screen, biochemical, Pep-AMC substrate, fluorescence; inhibition, % at 11.5 µM; actives 0.55% (n = 370,000); Crimean-Congo hemorrhagic fever virus L polyprotein viral ovarian tumor (vOTU) protease …; AID 651958, 2012; further: 0% = vehicle wells with enzyme and 100% = no enzyme wells
CCHF vOTU inh-2: CCHFV vOTU protease inhibitors, confirmation, biochemical, Pep-AMC substrate, fluorescence; actives 17% (n = 1,900); inhibition, % at 11.5 µM; shares compounds with CCHF vOTU inh-1; Recombinant CCHFV vOTU
Numbers without * were called inactive; / = no result shown. Unless noted, no stated cut-off is given here; in the data, active means inhibition above about 30%; inactive means the rest.

SMILES	GDH-TPI counter	RecA intein inh	Mtb FBA inh	CCHF vOTU inh-1	CCHF vOTU inh-2
CC(C)C(=O)N1CCCC1(C)C(=O)Nc1ccc(-n2cncn2)cc1 (stereo not given)	9	/	-2	15	/
COc1ccccc1-n1c(C)c(C(C)=O)c2cc(O)ccc21	2	/	1	5	/
Cc1ccc(S(=O)(=O)c2cc3c(=O)n4ccccc4nc3n(Cc3ccco3)c2=N)cc1C	/	-63	/	-33	/
CCCCCCCCCCC(C(=O)O)C1(C(=O)O)CCC(=O)O1 (stereo not given)	1	/	0	-6	/
COc1ccc(C(=O)/C=C/c2cccc(OCc3ccccc3)c2)cc1CSCC(=O)O	17	12	1	13	/
CCOc1ccc(CCN2C(=O)C(=O)N([C@@H](CC(C)C)CN3CCC[C@H]3CN3C(=O)C(=O)NC[C@@H]3Cc3ccc(O)cc3)C[C@@H]2Cc2ccccc2)cc1	/	/	/	30*	-9
CN(C)c1ccc(NC2=C(Cl)C(=O)c3ccccc3C2=O)cc1	3	29	-2	56*	14
CCCCOc1cc(NCc2ccccc2)c2ncn(C(C)C)c2c1	4	/	26	37*	10
CC(=O)[C@@H]1[C@@H]2C(=O)N(c3ccc(F)c(Cl)c3)C(=O)[C@@H]2C2c3ccccc3C=CN21 (stereo not given in full)	/	2	/	95*	75*
C/C(=N\NC(=O)c1ccccc1-n1cccc1)c1ccccn1	3	/	5	37*	-13
CCCCCCCCN1C(=O)[C@H](CC(=O)NCCc2ccccc2OC)C[C@@]2(C(=O)OC)CCCCC=C12	/	/	/	47*	10
CCOc1ccc(NC(=O)c2ccccc2NS(=O)(=O)c2ccc(F)cc2)c([N+](=O)[O-])c1	6	-3	0	30*	-4
CCNc1nnc(SCC(=O)NC2CCCCCC2)s1	-3	/	-3	-2	/
CCCCCC(C)NC(=O)CN1C(=O)NC(C)(c2ccc3ccccc3c2)C1=O (stereo not given)	3	0	-4	32*	4
COc1ccc(Nc2nc(OC)nc(OC)n2)cc1	0	1	0	-18	/
Cc1ccc(S(=O)(=O)N(CC(=O)NC2CC2)c2ccc(C)c(Cl)c2)cc1	-3	1	0	6	/
O=C(NCCN1CCC(Cc2ccccc2)CC1)C1CCCN(S(=O)(=O)c2ccccc2)C1 (stereo not given)	/	/	/	-2	/
CCCCCCNC(=O)OC12CN(C(=O)OC(C)C)N(C(=O)OC(C)C)CC1(O)CN(S(=O)(=O)c1ccc(C)cc1)C2 (stereo not given)	3	/	-2	37*	11
C/C(=N\N=C(/N)SC1CC(=O)N(c2ccc(Br)cc2)C1=O)c1cccs1 (stereo not given)	23	3	-3	26	/
O=C(NNC(=O)c1ccc2ccccc2c1)Nc1ccc(F)cc1	2	0	-2	3	/
CN(C)c1ccc2cc(S(=O)(=O)O)cc(O)c2c1	15	/	169*	38*	-93
COc1ccc(CN2CCN(Cc3ccccc3C(F)(F)F)CC2)c(OC)c1	-4	2	4	30*	-2
Cc1ccc(S(=O)(=O)Nc2ccccc2C(=O)Nc2nc(-c3ccc(F)cc3)cs2)cc1	12	7	35*	30*	-16
CCOC(=O)[C@]12CCCCC/C=C\1N(Cc1ccc(OC)cc1)C(=O)[C@H]2CC(=O)NCCC(C)C	/	/	/	17	/
COc1cccc(NC(=O)c2ccc(OC(F)(F)F)cc2)c1	0	2	0	1	/
COc1ccc(OC)c(/C=C/C(=O)OCC(=O)Nc2cccc(C(C)=O)c2)c1	3	-2	3	5	/
CCCCNc1ccc2nsnc2c1[N+](=O)[O-]	14	0	-7	57*	-6
O=c1ccncn1C1OC(CO)C(O)C1O (stereo not given)	9	/	4	-20	/

From PubChem BioAssay
